The full ranking holds about 110,000 compounds; the median of “z-score” is about -0.1, and the highest 2% start at about 2. The sample as a whole holds a higher share of the highest values than the screen did. Active and inactive are the calls of the source.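 Rule for the calls: active = z-score in the third read window above 3 or below -3; inactive = the rest.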
These compounds were tested against Metabotropic glutamate receptor 8 (Rattus norvegicus) (UniProt P70579) (assay: mGluR8 Gi/Go-coupled signaling modulation – cell-based, rat, thallium flux, HTS, primary screen (AID 488969)). Settings: HEK293 rat mGluR8, GIRK (G protein-gated inwardly rectifying potassium channel) thallium flux, FluoZin2; at 10 µM; stronger effect = higher value; submaximal glutamate (EC20) added with thallium.
Metabotropic glutamate receptor 8 (Rattus norvegicus), sequence (P70579 whole entry, looked up): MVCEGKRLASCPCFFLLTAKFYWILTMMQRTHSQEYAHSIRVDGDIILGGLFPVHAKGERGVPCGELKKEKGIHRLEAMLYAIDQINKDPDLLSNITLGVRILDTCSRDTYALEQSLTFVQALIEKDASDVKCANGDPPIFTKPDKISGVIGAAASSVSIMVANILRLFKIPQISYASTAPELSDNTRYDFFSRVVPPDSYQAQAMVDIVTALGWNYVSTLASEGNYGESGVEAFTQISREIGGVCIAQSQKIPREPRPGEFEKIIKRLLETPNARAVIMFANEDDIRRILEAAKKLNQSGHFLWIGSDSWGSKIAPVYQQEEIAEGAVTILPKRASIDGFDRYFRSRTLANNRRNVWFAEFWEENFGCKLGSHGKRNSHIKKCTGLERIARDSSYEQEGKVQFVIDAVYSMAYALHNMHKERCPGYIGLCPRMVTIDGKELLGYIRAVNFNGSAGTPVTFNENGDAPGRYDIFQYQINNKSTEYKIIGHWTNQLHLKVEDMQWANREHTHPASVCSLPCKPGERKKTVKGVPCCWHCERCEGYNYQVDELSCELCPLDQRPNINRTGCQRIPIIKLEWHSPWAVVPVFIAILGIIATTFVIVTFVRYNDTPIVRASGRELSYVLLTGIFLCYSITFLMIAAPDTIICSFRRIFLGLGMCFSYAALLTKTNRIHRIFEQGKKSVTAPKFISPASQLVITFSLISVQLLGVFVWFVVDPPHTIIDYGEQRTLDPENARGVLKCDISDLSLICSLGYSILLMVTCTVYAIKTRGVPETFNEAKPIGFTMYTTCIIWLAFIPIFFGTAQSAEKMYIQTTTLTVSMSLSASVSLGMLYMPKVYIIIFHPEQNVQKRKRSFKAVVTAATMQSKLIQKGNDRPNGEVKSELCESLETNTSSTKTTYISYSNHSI
With `O=Cc1cccn1Cc1ccc(Cl)cc1Cl` the z-score was -0.152. `CCOC(=O)c1c(NC(=O)c2noc3c2CCCC3)sc(C)c1C` was tested, and the z-score was -0.285. `CC(C)CC(=O)NC(=S)Nc1nc(-c2cccc3ccccc23)cs1` gave a z-score of 2.97. `CCn1c(CCNC(=O)c2ccc(Cl)cc2)n[nH]c1=S` showed a z-score of -0.774. In the case of `CC(=O)Oc1ccc(N(C(C)=O)S(=O)(=O)c2cccs2)cc1`, the z-score is reported as -0.202. In the case of `Cc1cc(Cl)ccc1OCC(=O)NC(=S)Nc1ccccc1N1CCOCC1`, the z-score is reported as 0.195. In the case of `CCc1nnc2sc(-c3cc(-c4ccccc4)nc4ccccc34)nn12`, the z-score is reported as -0.507. `Cn1c(=O)c(-c2ccccc2)nc2ccccc21` showed a z-score of -0.27. Compound `CCCCOC(=O)c1ccc(NC(=O)c2ccoc2C)cc1` has a z-score of -0.0292. In the case of `O=C(CSc1nc(-c2ccc(F)cc2)cs1)N1CCOCC1`, the z-score is reported as 3.29 (active). For `O=C(NNC(=O)c1ccc2c(c1)OCO2)NC12CC3CC(CC(C3)C1)C2`, the z-score was -0.287. `CCOc1ccc(-c2nnn(CC(=O)NCc3ccco3)n2)cc1OCC` gave a z-score of 0.241. In the case of `O=C(NC(=S)NNC(=O)c1cccs1)c1ccc(Br)o1`, the z-score is reported as 4.37 (active). With `Cc1c(C#N)c2ncn(Cc3ccccc3)c(=O)c2n1-c1ccccc1` the z-score was -0.85. In the case of `NC(=O)N/N=C\c1cc(Br)ccc1O`, the z-score is reported as -0.265. `Cc1[nH]n(-c2ccccc2)c(=O)c1N=Nc1cccc(S(=O)(=O)N2CCOCC2)c1` was tested, and the z-score was 0.327. `CC12CCC(C(=O)Nc3ccc(SC(F)F)cc3)(CC1=O)C2(C)C` (centres undefined) showed a z-score of 0.519. `CCOc1ccc(N(CC(=O)NCC2CCCO2)C(=O)CCC(=O)Nc2ccccn2)cc1` (centres undefined) gave a z-score of -1.08. In the case of `C/C=C/c1ccc(OCCCNC2CCCC2)c(OC)c1`, the z-score is reported as 1.24. With `O=C(CSc1ccccc1)N(c1ccc(Br)cc1)c1nccs1` the z-score was 9.08 (active). With `CCCn1nnc(NC(=O)c2ccc(F)cc2)n1` the z-score was -0.08. For `O=C(NC(=S)NCC1CCCO1)c1ccccc1Br` (centres undefined), the z-score was 1.6. With `Cc1ccc(-c2ccc(/C=C/C(=O)c3ccccc3)o2)cc1` the z-score was -0.233. Compound `CC(C/C=N/NC(=O)COc1cc(Cl)ccc1Cl)c1ccccc1` (centres undefined) has a z-score of -0.0205. In the case of `Cc1ccc(S(=O)(=O)N2CCN(C3CC(=O)N(Cc4ccccc4)C3=O)CC2)cc1C` (centres undefined), the z-score is reported as -0.767. For `Cc1ccc(-c2nc3ccccc3o2)cc1NC(=S)NC(=O)c1cccs1`, the z-score was 1.65. `Cc1ccc(-n2c(=S)[nH]c3sc4c(c3c2=O)CCc2ccccc2-4)cc1` showed a z-score of 2.33. Work on `Cc1csc(SCC(=O)NCc2cccs2)n1` yielded a z-score of 0.824. `Cc1nnc(SCC(=O)Nc2ccc3c(c2)OCCO3)s1` was tested, and the z-score was 0.669. `COc1ccc(C)cc1NC(=O)Nc1ccc(Br)cn1` gave a z-score of 0.233. In the case of `O=C(NCc1ccc(-c2nc3ccccc3s2)cc1)c1ccc(Br)o1`, the z-score is reported as -0.21. For `O=C(C1CCCO1)N1N=C(c2ccc(Br)cc2)CC1c1ccco1` (centres undefined), the z-score was -0.195. `COc1ccc(C(=O)Oc2ccc(/C=N/NC(=O)Cc3ccc([N+](=O)[O-])cc3)cc2)cc1` was tested, and the z-score was 0.194. With `CC(C)c1ccc2occ(-c3nn[nH]n3)c(=O)c2c1` the z-score was 3.29 (active). `O=C(N/N=C/c1ccc(Cl)cc1)Nc1ccccc1` showed a z-score of -0.0155. For `O=C(c1ccccc1)c1ccc(OCCCCN2CCCCC2)cc1`, the z-score was -0.455. For `CCOc1ccc(N2C(=O)c3ccccc3C2O)cc1` (centres undefined), the z-score was 8.14 (active). For `Cc1nc(NCCc2ccc(F)cc2)c(C#N)c(C)c1[N+](=O)[O-]`, the z-score was -0.205. Compound `COc1ccc(OC)c(NS(=O)(=O)c2cc(OC)ccc2OC)c1` has a z-score of -0.0402. With `N#Cc1c(NC(=O)CSc2nc(-c3ccccc3)cc(C(F)(F)F)n2)sc2c1CCC2` the z-score was 0.0217. With `Cc1ccc(N2C(=O)CCSC23C(=O)Nc2ccccc23)cc1` (centres undefined) the z-score was -0.0429. In the case of `CN1C(=O)c2ccccc2N(C)C1c1cccs1` (centres undefined), the z-score is reported as -1.51. Compound `Cc1cccc(C)c1OCCCN1CCCC1` has a z-score of 0.0506. Compound `Cn1nnc(NC(=O)c2ccco2)n1` has a z-score of 0.813. With `O=C(CSc1nnc(-c2ccccc2)n1-c1ccccc1)N1c2ccccc2Sc2ccccc21` the z-score was -1.52. Compound `O=C(COC(=O)Cc1c(Cl)cccc1Cl)Nc1ccc(OC(F)(F)F)cc1` has a z-score of 0.262. `COC(=O)c1ccc(C(C(=O)NCc2ccccc2)N(Cc2ccco2)C(=O)c2cnccn2)cc1` (centres undefined) gave a z-score of 0.053. Compound `Cc1cccc(C(C)(C)C)c1OCCCCN1CCCC1` has a z-score of 2.48. With `CCOc1cc(C=O)c(Br)cc1OC1CCCC1` the z-score was 0.0863. Work on `Cc1ccccc1C(=O)NNC(=O)Cc1ccccc1` yielded a z-score of -0.146. `CCOC(=O)CSc1ncc(-c2ccccc2)cn1` was tested, and the z-score was -0.0802. `COc1cc(/C=N/NC(=O)COc2ccc(Cl)cc2)ccc1OS(=O)(=O)c1ccc(C)cc1` was tested, and the z-score was -0.0849. `CC(=O)Cc1nsc(NC(=O)c2cn(-c3ccccc3)nc2-c2ccc(Br)cc2)n1` showed a z-score of 0.229. In the case of `C=CCc1ccc(OCC(O)COCC)c(OC)c1` (centres undefined), the z-score is reported as -0.12. `COc1cc(CNCCO)cc(Br)c1OCc1ccccc1Cl` showed a z-score of 1.32. With `COc1cc(NC(=O)C2CCCO2)c(OC)cc1Cl` (centres undefined) the z-score was -0.106. Work on `COc1ccccc1CC(=O)N(CCC#N)CCC#N` yielded a z-score of -0.512. `COC(=O)CSc1nc(NC#N)nc(NC(C)C)n1` gave a z-score of -0.00648. `N#Cc1cc2c(nc1SCC(N)=O)CCCCC2` gave a z-score of -0.0763. In the case of `COc1ccc(C2NC(=O)c3n[nH]c(C)c32)c(OC)c1` (centres undefined), the z-score is reported as 0.447. Compound `CC1CCC(C(=O)NC(C(=O)N2CCc3ccccc3C2)C(C)C)CC1` (centres undefined) has a z-score of -0.269. In the case of `CCOc1ccc(C(=O)NC(=S)N2CCN(c3ccc(C(F)(F)F)cc3[N+](=O)[O-])CC2)cc1`, the z-score is reported as 0.854. For `CC1(C)Cc2ccccc2C(/C(=N\Nc2cccc(Cl)c2)C(N)=O)=N1`, the z-score was 3.23 (active). With `C1=CN2CCC1C(c1ccccc1)C2` (centres undefined) the z-score was 2.05. `COc1ccc(NC(=S)N/N=C2/CCCc3c(C)cc(C)cc32)cc1` showed a z-score of 0.0188. `O=C(NNC(=S)NCc1ccccc1)c1ccc(OC(F)F)cc1` showed a z-score of 2.12. Work on `C=CCNC(=O)C1CC(=O)N(c2ccc(OCC(=O)Nc3ccc(OC)cc3)cc2)C1` (centres undefined) yielded a z-score of -0.466. Compound `O=C(Cn1cc(C(F)(F)F)cc(Cl)c1=O)NCCc1ccccc1` has a z-score of -0.155. `CCCCC1S/C(=N/N=C/c2ccc(OC)cc2)N(Cc2ccc(OC)cc2)C1=O` (centres undefined) showed a z-score of -0.524. For `CC(C)C(C)(C#N)NC(=O)CSc1nnc(-c2ccccc2)o1` (centres undefined), the z-score was -0.849. `Cc1ccc(OCC(=O)NNC(=O)C(=O)NC(C)(C)C)cc1` gave a z-score of 2.61. `Cc1ccc(C(=O)NC(=S)Nc2ccccc2C(F)(F)F)cc1` was tested, and the z-score was 6.32 (active). For `CCOc1ccc(OCC)c(NC(=O)C2CCN(S(=O)(=O)c3cccc4nonc34)CC2)c1`, the z-score was 0.0264. With `Cc1ccc(Nc2cc(C)nn2-c2nc(C)cc(=O)[nH]2)cc1` the z-score was 16.4 (active). `CCOC(=O)C1C(=O)C=C(c2cccc(NS(C)(=O)=O)c2)CC1c1ccco1` (centres undefined) gave a z-score of -0.737. `CCOc1ccc(NC(=O)CSc2nnc(C3CC3)n2N)cc1` was tested, and the z-score was 0.0098. `CCCC(=O)NC(=S)Nc1ccccc1C(=O)OC` gave a z-score of 0.0764. In the case of `CN1CCN(C(=S)NC(=O)/C=C/c2ccccc2)CC1`, the z-score is reported as 0.401. For `Cn1c(=O)oc2cc(S(=O)(=O)NC3CCCc4ccccc43)ccc21` (centres undefined), the z-score was 0.254. Work on `N#CC1(Cc2ccc([N+](=O)[O-])cc2)c2ccccc2C=CN1C(=O)c1ccccc1` (centres undefined) yielded a z-score of 2.08. In the case of `CCOc1ccc2nc(NC(=O)C3CCCN(S(=O)(=O)c4cccs4)C3)sc2c1` (centres undefined), the z-score is reported as 0.284. For `COc1nc(-c2ccccc2)cc(-c2ccccc2)n1`, the z-score was 2.45. `CC(=O)O/N=C(/C)c1ncc(C(F)(F)F)cc1N1CCOCC1` gave a z-score of -0.337. `COn1c(=S)[nH]c2ccccc2c1=O` gave a z-score of 1.06. `COC(=O)c1[nH]c2ccc(C)cc2c1NC(=O)CCN1CCN(Cc2ccc3c(c2)OCO3)CC1` was tested, and the z-score was 9.23 (active). Work on `CCN(CC)CCCNC(=O)c1cc(-c2cccc(Cl)c2)on1` yielded a z-score of 2.64. `O=C(CN1CCc2ccccc21)NC(=O)NCc1ccco1` showed a z-score of 0.562. With `CCN(CC)S(=O)(=O)c1ccc(NC(=O)c2ccc(NS(C)(=O)=O)cc2)cc1` the z-score was 1.67. `Cc1[nH]n(-c2ccccc2)c(=O)c1-c1cccc(Cl)c1` was tested, and the z-score was 0.257. For `Cc1nnc(NC(=O)c2ccco2)s1`, the z-score was 3.93 (active). Compound `Nc1sccc1C(=O)c1ccc(Cl)cc1` has a z-score of -0.434. Compound `CCc1nnc(NC(=O)CN2CCN(c3cccc(OC)c3)CC2)s1` has a z-score of 0.136. With `Cc1nn(CC(=O)Nc2cc(S(=O)(=O)N(C)C)ccc2Cl)c(C)c1[N+](=O)[O-]` the z-score was 0.164. `O=C(Nc1ccc(N2CCN(C(=O)c3ccco3)CC2)c(Cl)c1)c1c(F)c(F)c(F)c(F)c1F` was tested, and the z-score was -0.334. `O=C(NCCc1ccccc1F)/C(=C/c1cccnc1)NC(=O)c1ccccc1` showed a z-score of 0.0991. Compound `c1ccc(CSc2nnnn2-c2ccccc2)cc1` has a z-score of -0.542. With `COc1ccc(C(CCNC(C)c2ccccc2)c2ccc(F)cc2)cc1` (centres undefined) the z-score was 1.71. Compound `CC(C)c1ccc(-c2c(C#N)c(N)nc(SCC(=O)N3CCCCC3)c2C#N)cc1` has a z-score of -0.019. For `CC(=O)c1ccc(NC(=O)C2CCCN2S(=O)(=O)c2cccc3cccnc23)cc1` (centres undefined), the z-score was -0.24. Compound `COc1cc(Cn2ccnc2)c(OC)cc1Cn1ccnc1` has a z-score of -0.198. `COc1ccc(-c2ccc(CCC(=O)O)n2C(C)C)cc1` gave a z-score of -0.109. In the case of `Cc1csc(NC(=O)CSc2nc3ccccc3s2)n1`, the z-score is reported as -0.293. With `CC(C)c1nc(N2CCOCC2)c(C#N)c2c1CCCC2` the z-score was 6.82 (active). In the case of `Cc1ccnc(NC(=S)NC(=O)/C=C/c2ccco2)c1`, the z-score is reported as 3.2 (active). With `Cc1ccc(S(=O)(=O)N2CCN(S(=O)(=O)c3ccc(C)cc3)C2)cc1` the z-score was -0.481. With `CC(C)c1ccc(-n2cccc2/C=C2/C(=N)N3C=CSC3=NC2=O)cc1` the z-score was 2.17. `COc1ccccc1C(=O)NC(=S)Nc1ccc(NC(=O)c2cccs2)cc1` gave a z-score of 0.853. In the case of `COC(=O)c1sccc1-c1ccc(/C=N/OCc2c(Cl)cccc2Cl)o1`, the z-score is reported as -0.187. With `CCCN1C(=O)/C(=C/c2ccc(C)s2)NC1=S` the z-score was 13.9 (active). `Cc1ccc2nsnc2c1NC(=O)c1ccc2c(c1)OCCO2` showed a z-score of -0.679. `CCCNC(=O)Cc1c(OC)ccc2cc(Br)ccc12` was tested, and the z-score was 0.421. With `COc1ccccc1NC(=S)NCCc1ccc(Cl)cc1` the z-score was 3.06 (active). Work on `COc1ccc(OCc2ccc(C(=O)NN)cc2)cc1` yielded a z-score of 0.222. For `CCN=c1sc2ccccc2n1CC(O)COc1ccccc1` (centres undefined), the z-score was 0.979. Compound `CCn1nc([N+](=O)[O-])c(C(C#N)c2nc3ccccc3n2C)c(Cl)c1=O` (centres undefined) has a z-score of -0.682. In the case of `CC(=O)C1C(c2ccccc2)c2c(n[nH]c2C)CC1(C)O` (centres undefined), the z-score is reported as 0.241. With `CCN(CC)C(=O)CSc1ncnc2sc(-c3ccccc3)cc12` the z-score was 7.95 (active). `Cc1cc(C)c2c(N)c3ccccc3nc2n1` was tested, and the z-score was -0.0162. For `O=C(O)C1C2C=CC(C2)C1C(=O)NCCc1cccc(Cl)c1` (centres undefined), the z-score was 6.03 (active).

Reference: PubChem BioAssay AID488969 (Vanderbilt High Throughput Screening Facility, 2010)
